# Data published in the supplement of paper PMC3414501.
# Counter-ions that a name gives are not always drawn. Unmarked numbers belong to inactive results. No stated cut-off is given here; in the data, active = 2 or more and inactive = the rest.
# Test system: S. cerevisiae BY4741 (wild-type), vegetative growth in YPD
# Assay: growth sensitivity score (doubling time z-score vs DMSO controls); higher = slower growth, strongly negative scores also mark growth inhibition (complete suppression), active = hit call of the paper
# How it was run: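 Saccharomyces cerevisiae strains BY4741 and AD1-9 were seeded in rich medium in microtiter plates at an OD600 of 0.065. Compounds were added at a 1:100 dilution of DMSO stock. Optical density was read every 15 min for 24 hours on a Tecan GENios reader. Average doubling time was the time taken to reach a set generation point divided by generation number, and the growth sensitivity score was (compound mean − DMSO-control mean)/DMSO-control SD, using eight DMSO controls per experiment.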
row,SMILES,growth sensitivity score
1,"CCCN[C@H]1CCc2nc(N)sc2C1 [Pramipexole hydrochloride] (stock concentration (mM, diluted 1:100): 7.1)",-0.39
2,"C#C[C@]1(O)CC[C@H]2[C@@H]3CCc4cc(OC)ccc4[C@H]3CC[C@@]21C [Mestranol] (stock concentration (mM, diluted 1:100): 10)",0.8
3,"COc1ccc2c(c1)c(CC(=O)O)c(C)n2C(=O)c1ccc(Cl)cc1 [Indomethacin] (stock concentration (mM, diluted 1:100): 10.5)",0.62
